# Measured values: the supplement of paper PMC6607015
# Counter-ions that a name gives are not always drawn.
# Legend:
# Conditions in all cases: compound concentration in added solution (µM; 5 µl added to 20 µl cells): 10; 18 h
# A431 [1] = test: LBPA endosome anti-LBPA integrated intensity (sum per cell), Z-score; higher = more LBPA staining
# Summary of the method: (§1)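 Each value is a Z-score normalised in AcuityXpress from per-cell integrated LBPA or filipin intensity, taken over the whole cell or within LBPA endosomes. Duplicate 384-well imaging plates held 5 µl of 10 µM compound solution, onto which 3,500 HeLa MZ or A431 cells in 20 µl were seeded per well. After 18 h the cells were fixed in 4% PFA, stained with 6C4 anti-LBPA antibody, filipin, propidium iodide and CellTracker green, imaged four times per well at 20× and segmented in MetaXpress.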
# HeLa MZ [2] = test: as above
# Summary of the method: as §1
# A431 [3] = test: whole-cell filipin (free cholesterol) integrated intensity, Z-score; higher = more cholesterol staining
# Summary of the method: as §1
# HeLa MZ [4] = test: as above
# Summary of the method: as §1
# A431 [5] = test: filipin (cholesterol) integrated intensity within LBPA endosomes, Z-score; higher = more cholesterol in LBPA endosomes
# Summary of the method: as §1
# HeLa MZ [6] = test: as above
# Summary of the method: as §1
SMILES,LBPA endosome anti-LBPA integrated intensity (z-score) (A431 [1]),LBPA endosome anti-LBPA integrated intensity (z-score) (HeLa MZ [2]),whole-cell filipin (z-score) (A431 [3]),whole-cell filipin (z-score) (HeLa MZ [4]),filipin (z-score) (A431 [5]),filipin (z-score) (HeLa MZ [6])
C=C1/C(=C\C=C2/CCC[C@]3(C)[C@@H]([C@H](C)CCCC(C)C)CC[C@@H]23)C[C@@H](O)C[C@@H]1O [Alfacalcidol],0.0439,-0.204,-0.362,-0.701,-0.145,-0.743
Cc1cc(C(=O)NNCc2ccccc2)no1 [Isocarboxazid],-0.549,-1.31,-0.396,-0.63,-0.553,-0.513
CC1CNc2c(cccc2S(=O)(=O)N[C@@H](CCCNC(=N)N)C(=O)N2CC[C@@H](C)C[C@@H]2C(=O)O)C1 (stereo partly drawn) [Argatroban],-0.429,-0.462,-0.724,0.346,-0.455,-0.335
CCCCOc1ccc(OCCCN2CCOCC2)cc1 [Pramoxine hydrochloride],-0.284,1.34,0.443,2.25,-0.151,0.197
COc1ccc(-c2cc(=S)ss2)cc1 [Anethole-trithione],-0.536,-0.179,-0.0973,0.207,-0.447,-0.257
CC(C(O)c1ccc(O)cc1)N1CCC(Cc2ccccc2)CC1 (stereo not drawn) [Ifenprodil tartrate],0.387,-0.296,0.502,0.445,0.406,0.378
CN(C)CCn1nnnc1SCC1=C(C(=O)O)N2C(=O)[C@@H](NC(=O)Cc3csc(N)n3)[C@H]2SC1 [Cefotiam hydrochloride],-0.662,-1.47,-0.797,-1.09,-0.548,-0.711
CC(C)NC[C@@H](O)COc1cccc2ccccc12 [(R)-Propranolol hydrochloride],0.16,1.45,0.468,-0.0727,0.133,0.265
Nc1nc(=S)c2ncn([C@@H]3O[C@H](CO)[C@@H](O)[C@H]3O)c2[nH]1 [Thioguanosine],-0.355,1.49,-1.06,-0.863,-0.656,-0.626
NS(=O)(=O)c1cc(C2(O)NC(=O)c3ccccc32)ccc1Cl (stereo not drawn) [Chlorthalidone],-0.286,-0.349,-0.587,-0.924,-0.516,-0.608
Clc1ccc(Cn2c(CN3CCCC3)nc3ccccc32)cc1 [Clemizole hydrochloride],0.145,0.955,0.228,-0.285,0.0324,-0.147
CCCNC(C)(C)COC(=O)c1ccccc1 [Meprylcaine hydrochloride],-0.522,-0.427,-0.299,-0.094,-0.429,-0.419
NC(=O)OCC(O)COc1ccc(Cl)cc1 (stereo not drawn) [Chlorphensin carbamate],-0.6,-2.23,-1.05,-0.894,-0.514,-0.697
COCCOC(=O)C1=C(C)NC(C)=C(C(=O)OC/C=C/c2ccccc2)C1c1cccc([N+](=O)[O-])c1 (stereo not drawn) [Cilnidipine],0.601,0.589,1.38,-0.377,0.591,0.579
CC1(C)O[C@@H]2C[C@H]3[C@@H]4C[C@H](F)C5=CC(=O)C=C[C@]5(C)[C@@]4(F)[C@@H](O)C[C@]3(C)[C@]2(C(=O)CO)O1 [Fluocinolone acetonide],-0.172,-0.371,0.258,0.13,-0.163,-0.367
CC(C)(C)NC[C@H](O)c1ccc(O)c(CO)c1 [Levalbuterol hydrochloride],-0.401,-1.22,0.171,-0.774,-0.471,-0.476
CC(C)(C)C(=O)OCOC(=O)[C@@H]1N2C(=O)[C@@H](/N=C/N3CCCCCC3)[C@H]2SC1(C)C [Pivmecillinam hydrochloride],-0.535,-0.482,-0.185,-0.0756,-0.424,-0.445
CCOC(=O)C1=C(C)NC(C)=C(C(=O)OCC)C1c1ccccc1/C=C/C(=O)OC(C)(C)C [Lacidipine],0.359,1.4,0.71,1.28,0.446,0.927
CC(C)(O)c1ccccc1CC[C@@H](SCC1(CC(=O)O)CC1)c1cccc(/C=C/c2ccc3ccc(Cl)cc3n2)c1 [Montelukast],-0.42,0.903,-0.0363,0.0687,-0.415,-0.392
CCN(CCCCOC(=O)c1ccc(OC)c(OC)c1)C(C)Cc1ccc(OC)cc1 (stereo not drawn) [Mebeverine hydrochloride],2.42,2.15,1.9,1.63,2.46,2.74
"CC(C)NCC(O)c1ccc(O)c(O)c1 (single isomer, unassigned; (-)) [(-)-Isoproterenol hydrochloride]",-0.173,-0.052,0.672,-0.415,-0.458,-0.467
O=C(C1CCCCC1)N1CC(=O)N2CCc3ccccc3C2C1 (stereo not drawn) [Praziquantel],-0.253,-0.0737,-0.0988,0.0128,-0.417,-0.225
CN(C)/N=N/c1[nH]cnc1C(N)=O [Dacarbazine],-0.547,-0.605,-0.746,-0.976,-0.487,-0.668
CN1CCN(C2=Nc3cc(Cl)ccc3Nc3ccccc32)CC1 [Clozapine],1.19,2.46,0.629,-0.114,0.781,1.4

SMILES,LBPA endosome anti-LBPA integrated intensity (z-score) (A431 [1]),LBPA endosome anti-LBPA integrated intensity (z-score) (HeLa MZ [2]),whole-cell filipin (z-score) (A431 [3]),whole-cell filipin (z-score) (HeLa MZ [4]),filipin (z-score) (A431 [5]),filipin (z-score) (HeLa MZ [6])
COc1nc(C)nc(Cl)c1NC1=NCCN1 [Moxonidine],-0.127,0.511,-0.0575,-0.203,-0.176,-0.384
CC[N+](C)(CC)CCC[n+]1c(-c2ccccc2)c2cc(N)ccc2c2ccc(N)cc21 [Propidium iodide],-0.615,-1.77,-0.548,-0.836,-0.56,-0.527
CCCc1nn(C)c2c(=O)[nH]c(-c3cc(S(=O)(=O)N4CCN(C)CC4)ccc3OCC)nc12 [Sildenafil],-0.41,-0.61,-0.134,-0.0955,-0.415,-0.257
N[C@@H](Cc1cc(I)c(Oc2ccc(O)c(I)c2)c(I)c1)C(=O)O [Liothyronine],-0.519,0.00578,-0.411,-0.281,-0.479,-0.592
"Cc1c(O)c(=O)n(-c2ccccc2)n1C [Antipyrine, 4-hydroxy]",-0.407,-0.193,-0.48,0.114,-0.485,-0.43
CN1CCCC(n2nc(Cc3ccc(Cl)cc3)c3ccccc3c2=O)CC1 (stereo not drawn) [Azelastine HCl],3.18,2.26,1.79,0.915,2.29,3.01
CC(=O)OCC(=O)[C@@]12OC3(CCCC3)O[C@@H]1C[C@H]1[C@@H]3CCC4=CC(=O)C=C[C@]4(C)[C@@]3(F)[C@@H](O)C[C@@]12C [Amcinonide],-0.0445,0.215,0.476,0.977,-0.0127,0.16
CN1CCN(CCCN2c3ccccc3Sc3ccc(S(=O)(=O)N(C)C)cc32)CC1 [Thioproperazine dimesylate],2.72,1.97,0.546,-0.109,2.28,2.33
C[C@H]1[C@H](NC(=O)/C(=N\OC(C)(C)C(=O)O)c2csc(N)n2)C(=O)N1S(=O)(=O)O [Aztreonam],-0.461,-0.629,-0.642,-0.428,-0.521,-0.607
CN(C)[C@@H]1C(O)=C(C(N)=O)C(=O)[C@@]2(O)C(O)=C3C(=O)c4c(O)ccc(Cl)c4[C@@H](O)[C@H]3C[C@@H]12 [Demeclocycline hydrochloride],-0.567,-1.25,-0.566,-1.1,-0.465,-0.672
CCC(=O)O[C@@H](O[P@](=O)(CCCCc1ccccc1)CC(=O)N1C[C@H](C2CCCCC2)C[C@H]1C(=O)O)C(C)C [Fosinopril],-0.177,-0.153,-0.025,0.0232,-0.364,-0.383
CCOc1ccccc1OCC1CNCCO1 (stereo not drawn) [Viloxazine hydrochloride],-0.217,0.639,-0.124,-0.0106,-0.346,-0.261
c1ccc2[nH]c(-c3cscn3)nc2c1 [Tiabendazole],-0.626,-1.01,-0.678,-0.558,-0.54,-0.645
Cc1c(Cl)cccc1Nc1ccccc1C(=O)O [Tolfenamic acid],-0.417,-0.76,-0.809,-0.604,-0.464,-0.636
COc1ccc(CC2c3cc(OC)c(OC)cc3CC[N+]2(C)CCC(=O)OCCCCCOC(=O)CC[N+]2(C)CCc3cc(OC)c(OC)cc3C2Cc2ccc(OC)c(OC)c2)cc1OC (stereo not drawn) [Atracurium besylate],-0.229,-0.154,-0.0896,-0.584,-0.0589,0.0777
NS(=O)(=O)c1cc2c(cc1C(F)(F)F)NC(Cc1ccccc1)NS2(=O)=O (stereo not drawn) [Bendroflumethiazide],-0.595,-0.755,-0.332,-0.0234,-0.529,-0.486
NNC(=O)c1ccncc1 [Isoniazid],-0.56,-1.34,-0.938,-1.09,-0.477,-0.667
COC(=O)C1=C(C)NC(C)=C(C(=O)OCCN(C)Cc2ccccc2)C1c1cccc([N+](=O)[O-])c1 (stereo not drawn) [Nicardipine hydrochloride],1.9,0.904,1.24,-0.142,1.79,0.881
O=C(O)c1cc(=O)c2c(OCC(O)COc3cccc4oc(C(=O)O)cc(=O)c34)cccc2o1 [Cromolyn disodium salt],-0.474,-0.0857,-0.438,-0.156,-0.425,-0.474
CCCOc1ccccc1-c1nc2[nH]nnc2c(=O)[nH]1 [Zaprinast],-0.577,-0.755,-0.471,0.00218,-0.519,-0.401
CN(C)c1nc(N(C)C)nc(N(C)C)n1 [Altretamine],-0.54,-1.33,-0.283,-0.6,-0.517,-0.671
Cc1ncc([N+](=O)[O-])n1CC(O)CCl (stereo not drawn) [Ornidazole],-0.468,-0.445,-0.79,-0.699,-0.356,-0.454
C#C[C@]1(OC(C)=O)CC[C@H]2[C@@H]3CCC4=C[C@@H](OC(C)=O)CC[C@@H]4[C@H]3CC[C@@]21C [Ethynodiol diacetate],-0.254,0.88,0.227,0.371,-0.191,-0.00334
COc1cc(C(=O)NS(=O)(=O)c2ccccc2C)ccc1Cc1cn(C)c2ccc(NC(=O)OC3CCCC3)cc12 [Zafirlukast],-0.518,-0.847,-0.458,-0.494,-0.486,-0.569
